# Results from PMC11006913.
# Changes are numbered by the printed parent chain.
# Experiments:
# Experiment in all cases: PBM; 200 nM protein, PBS
# Settings in all cases: dsDNA, one strand shown
# [1] = biological target: CRX (Homo sapiens, UniProt O43186 26-111)
# [2] = biological target: CRX (Homo sapiens, UniProt O43186 26-111, E42D)
# [3] = biological target: CRX (Homo sapiens, UniProt O43186 26-111, R41L)
# [4] = biological target: T1, NKX2-4 (Homo sapiens, UniProt Q9H2Z4 175-261, P217L)
# T1 sequence: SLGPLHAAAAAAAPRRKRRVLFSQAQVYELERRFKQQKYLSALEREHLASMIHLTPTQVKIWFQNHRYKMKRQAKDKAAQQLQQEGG
# [5] = biological target: HOXA4 (Homo sapiens, UniProt Q00056 201-287, W262R)
# Sequence of HOXA4 (Homo sapiens, UniProt Q00056 201-287, W262R) (Q00056 201-287 W262R): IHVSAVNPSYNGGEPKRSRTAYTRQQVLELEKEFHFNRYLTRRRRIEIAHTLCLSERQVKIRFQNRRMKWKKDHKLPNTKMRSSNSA
# [6] = biological target: HOXC9 (Homo sapiens, UniProt P31274 178-260, K195R)
# Sequence of HOXC9 (Homo sapiens, UniProt P31274 178-260, K195R) (P31274 178-260 K195R): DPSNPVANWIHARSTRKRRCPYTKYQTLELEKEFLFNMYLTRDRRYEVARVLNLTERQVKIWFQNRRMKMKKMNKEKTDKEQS
# [7] = biological target: T2, NKX2-4 (Homo sapiens, UniProt Q9H2Z4 175-261, T231S)
# T2 sequence: T1 sequence with L43P, T57S
# [8] = biological target: T3, NKX2-4 (Homo sapiens, UniProt Q9H2Z4 175-261)
# T3 sequence: T1 sequence with L43P
# [9] = biological target: HOXA4 (Homo sapiens, UniProt Q00056 201-287, R217L)
# Sequence of HOXA4 (Homo sapiens, UniProt Q00056 201-287, R217L) (Q00056 201-287 R217L): as the sequence (Q00056 201-287 W262R) above, with R17L, R62W counted along it
# [10] = biological target: HOXC9 (Homo sapiens, UniProt P31274 178-260)
# Sequence of HOXC9 (Homo sapiens, UniProt P31274 178-260) (P31274 178-260): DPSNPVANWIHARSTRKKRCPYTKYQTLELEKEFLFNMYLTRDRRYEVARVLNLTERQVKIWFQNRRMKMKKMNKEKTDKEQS
# [11] = biological target: MSX2 (Homo sapiens, UniProt P35548 130-214, R199I)
# Sequence of MSX2 (Homo sapiens, UniProt P35548 130-214, R199I) (P35548 130-214 R199I): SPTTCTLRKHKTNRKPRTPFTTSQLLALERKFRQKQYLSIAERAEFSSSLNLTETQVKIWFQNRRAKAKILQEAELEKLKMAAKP
# [12] = biological target: HOXC9 (Homo sapiens, UniProt P31274 178-260, R193K)
# Sequence of HOXC9 (Homo sapiens, UniProt P31274 178-260, R193K) (P31274 178-260 R193K): as the sequence (P31274 178-260) above, with R16K counted along it
# [13] = biological target: HOXA4 (Homo sapiens, UniProt Q00056 201-287)
# Sequence of HOXA4 (Homo sapiens, UniProt Q00056 201-287) (Q00056 201-287): as the sequence (Q00056 201-287 W262R) above, with R62W counted along it
# [14] = biological target: MSX2 (Homo sapiens, UniProt P35548 130-214)
# Sequence of MSX2 (Homo sapiens, UniProt P35548 130-214) (P35548 130-214): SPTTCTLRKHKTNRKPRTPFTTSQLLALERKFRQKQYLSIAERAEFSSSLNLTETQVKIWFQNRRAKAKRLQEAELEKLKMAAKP
# [15] = biological target: T4, NKX2-4 (Homo sapiens, UniProt Q9H2Z4 175-261, R246Q)
# T4 sequence: T1 sequence with L43P, R72Q
# [16] = biological target: HOXC9 (Homo sapiens, UniProt P31274 178-260, R222W)
# Sequence of HOXC9 (Homo sapiens, UniProt P31274 178-260, R222W) (P31274 178-260 R222W): as the sequence (P31274 178-260) above, with R45W counted along it
# [17] = biological target: MSX2 (Homo sapiens, UniProt P35548 130-214, F161Y)
# Sequence of MSX2 (Homo sapiens, UniProt P35548 130-214, F161Y) (P35548 130-214 F161Y): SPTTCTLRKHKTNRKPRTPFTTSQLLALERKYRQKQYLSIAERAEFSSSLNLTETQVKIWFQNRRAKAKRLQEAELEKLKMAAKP
# [18] = biological target: HOXA4 (Homo sapiens, UniProt Q00056 201-287, W262F)
# Sequence of HOXA4 (Homo sapiens, UniProt Q00056 201-287, W262F) (Q00056 201-287 W262F): as the sequence (Q00056 201-287 W262R) above, with R62F counted along it
# [19] = biological target: HOXB9 (Homo sapiens, UniProt P17482 171-250, T197M)
# Sequence of HOXB9 (Homo sapiens, UniProt P17482 171-250, T197M) (P17482 171-250 T197M): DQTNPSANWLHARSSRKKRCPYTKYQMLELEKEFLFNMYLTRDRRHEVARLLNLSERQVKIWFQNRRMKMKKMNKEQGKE
# [20] = biological target: HOXB9 (Homo sapiens, UniProt P17482 171-250)
# Sequence of HOXB9 (Homo sapiens, UniProt P17482 171-250) (P17482 171-250): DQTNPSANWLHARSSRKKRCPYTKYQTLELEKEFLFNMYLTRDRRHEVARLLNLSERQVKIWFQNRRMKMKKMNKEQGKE
# [21] = biological target: HOXD13 (Homo sapiens, UniProt P35453 263-343, T313R)
# Sequence of HOXD13 (Homo sapiens, UniProt P35453 263-343, T313R) (P35453 263-343 T313R): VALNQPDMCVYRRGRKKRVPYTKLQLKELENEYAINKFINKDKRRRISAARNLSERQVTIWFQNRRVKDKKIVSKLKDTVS
# [22] = biological target: HOXD13 (Homo sapiens, UniProt P35453 263-343)
# Sequence of HOXD13 (Homo sapiens, UniProt P35453 263-343) (P35453 263-343): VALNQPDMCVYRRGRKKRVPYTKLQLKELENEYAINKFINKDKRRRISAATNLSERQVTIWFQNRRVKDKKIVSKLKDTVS
# [23] = biological target: HOXD13 (Homo sapiens, UniProt P35453 263-343, T313A)
# Sequence of HOXD13 (Homo sapiens, UniProt P35453 263-343, T313A) (P35453 263-343 T313A): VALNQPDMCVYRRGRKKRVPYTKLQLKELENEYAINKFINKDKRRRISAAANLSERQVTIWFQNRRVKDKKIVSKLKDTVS
# [24] = biological target: HOXB9 (Homo sapiens, UniProt P17482 171-250, R186Q)
# Sequence of HOXB9 (Homo sapiens, UniProt P17482 171-250, R186Q) (P17482 171-250 R186Q): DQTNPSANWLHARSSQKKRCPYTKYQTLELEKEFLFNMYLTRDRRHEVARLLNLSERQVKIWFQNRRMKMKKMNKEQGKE
# Sequence of CRX (Homo sapiens, UniProt O43186 26-111, E42D) (O43186 26-111 E42D): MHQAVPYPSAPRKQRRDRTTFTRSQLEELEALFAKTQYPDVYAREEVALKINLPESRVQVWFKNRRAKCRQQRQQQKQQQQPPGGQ
# Sequence of CRX (Homo sapiens, UniProt O43186 26-111) (O43186 26-111): as the sequence (O43186 26-111 E42D) above, with D17E counted along it
# Sequence of CRX (Homo sapiens, UniProt O43186 26-111, R41L) (O43186 26-111 R41L): as the sequence (O43186 26-111 E42D) above, with R16L, D17E counted along it
sequence,measurement,setting,value
GAAGTTCC,binding signal,[1],"8.51 upbm affinity estimate (log intensity, higher = more binding, comparable within an allelic series)"
same,binding signal,[2],"8.44 upbm affinity estimate (log intensity, higher = more binding, comparable within an allelic series)"
same,binding signal,[3],"8.28 upbm affinity estimate (log intensity, higher = more binding, comparable within an allelic series)"
CAGGAACG,binding signal,[1],"8.49 upbm affinity estimate (log intensity, higher = more binding, comparable within an allelic series)"
same,binding signal,[2],"8.54 upbm affinity estimate (log intensity, higher = more binding, comparable within an allelic series)"
same,binding signal,[3],"8.36 upbm affinity estimate (log intensity, higher = more binding, comparable within an allelic series)"
CGATAATC,binding signal,[1],"12.8 upbm affinity estimate (log intensity, higher = more binding, comparable within an allelic series)"
same,binding signal,[2],"12.7 upbm affinity estimate (log intensity, higher = more binding, comparable within an allelic series)"
same,binding signal,[3],"12.7 upbm affinity estimate (log intensity, higher = more binding, comparable within an allelic series)"
ATAACCCC,binding signal,[1],"10.6 upbm affinity estimate (log intensity, higher = more binding, comparable within an allelic series)"
same,binding signal,[2],"10.4 upbm affinity estimate (log intensity, higher = more binding, comparable within an allelic series)"
same,binding signal,[3],"10.2 upbm affinity estimate (log intensity, higher = more binding, comparable within an allelic series)"
CACCAGGC,binding signal,[1],"8.58 upbm affinity estimate (log intensity, higher = more binding, comparable within an allelic series)"
same,binding signal,[2],"8.49 upbm affinity estimate (log intensity, higher = more binding, comparable within an allelic series)"
same,binding signal,[3],"8.39 upbm affinity estimate (log intensity, higher = more binding, comparable within an allelic series)"
AGAGAGAC,binding signal,[1],"8.36 upbm affinity estimate (log intensity, higher = more binding, comparable within an allelic series)"
same,binding signal,[2],"8.46 upbm affinity estimate (log intensity, higher = more binding, comparable within an allelic series)"
same,binding signal,[3],"8.33 upbm affinity estimate (log intensity, higher = more binding, comparable within an allelic series)"
GAAATCCA,binding signal,[1],"10.7 upbm affinity estimate (log intensity, higher = more binding, comparable within an allelic series)"
same,binding signal,[2],"10.4 upbm affinity estimate (log intensity, higher = more binding, comparable within an allelic series)"
same,binding signal,[3],"10.6 upbm affinity estimate (log intensity, higher = more binding, comparable within an allelic series)"
AAGGGTGG,binding signal,[1],"8.2 upbm affinity estimate (log intensity, higher = more binding, comparable within an allelic series)"
same,binding signal,[2],"8.31 upbm affinity estimate (log intensity, higher = more binding, comparable within an allelic series)"
same,binding signal,[3],"8.33 upbm affinity estimate (log intensity, higher = more binding, comparable within an allelic series)"
CCGTCGCG,binding signal,[1],"8.16 upbm affinity estimate (log intensity, higher = more binding, comparable within an allelic series)"
same,binding signal,[2],"8.11 upbm affinity estimate (log intensity, higher = more binding, comparable within an allelic series)"
same,binding signal,[3],"8.14 upbm affinity estimate (log intensity, higher = more binding, comparable within an allelic series)"
AGGCATAA,binding signal,[1],"10.3 upbm affinity estimate (log intensity, higher = more binding, comparable within an allelic series)"
same,binding signal,[2],"10.1 upbm affinity estimate (log intensity, higher = more binding, comparable within an allelic series)"
same,binding signal,[3],"9.78 upbm affinity estimate (log intensity, higher = more binding, comparable within an allelic series)"
CTGGTCGA,binding signal,[1],"8.44 upbm affinity estimate (log intensity, higher = more binding, comparable within an allelic series)"
same,binding signal,[2],"8.35 upbm affinity estimate (log intensity, higher = more binding, comparable within an allelic series)"
same,binding signal,[3],"8.29 upbm affinity estimate (log intensity, higher = more binding, comparable within an allelic series)"
CGGATTAC,binding signal,[1],"13.4 upbm affinity estimate (log intensity, higher = more binding, comparable within an allelic series)"
same,binding signal,[2],"13.3 upbm affinity estimate (log intensity, higher = more binding, comparable within an allelic series)"
same,binding signal,[3],"13.3 upbm affinity estimate (log intensity, higher = more binding, comparable within an allelic series)"
GATAAACC,binding signal,[1],"11.4 upbm affinity estimate (log intensity, higher = more binding, comparable within an allelic series)"
same,binding signal,[2],"11.1 upbm affinity estimate (log intensity, higher = more binding, comparable within an allelic series)"
same,binding signal,[3],"10.9 upbm affinity estimate (log intensity, higher = more binding, comparable within an allelic series)"
CCTGGTGC,binding signal,[1],"8.29 upbm affinity estimate (log intensity, higher = more binding, comparable within an allelic series)"
same,binding signal,[2],"8.25 upbm affinity estimate (log intensity, higher = more binding, comparable within an allelic series)"
same,binding signal,[3],"8.32 upbm affinity estimate (log intensity, higher = more binding, comparable within an allelic series)"
ACTGGACC,binding signal,[1],"8.04 upbm affinity estimate (log intensity, higher = more binding, comparable within an allelic series)"
same,binding signal,[2],"8.07 upbm affinity estimate (log intensity, higher = more binding, comparable within an allelic series)"
same,binding signal,[3],"8.11 upbm affinity estimate (log intensity, higher = more binding, comparable within an allelic series)"
GCCTGACA,binding signal,[1],"8.49 upbm affinity estimate (log intensity, higher = more binding, comparable within an allelic series)"
same,binding signal,[2],"8.43 upbm affinity estimate (log intensity, higher = more binding, comparable within an allelic series)"
same,binding signal,[3],"8.39 upbm affinity estimate (log intensity, higher = more binding, comparable within an allelic series)"
CGGGACCC,binding signal,[1],"8.17 upbm affinity estimate (log intensity, higher = more binding, comparable within an allelic series)"
same,binding signal,[2],"8.21 upbm affinity estimate (log intensity, higher = more binding, comparable within an allelic series)"
same,binding signal,[3],"8.21 upbm affinity estimate (log intensity, higher = more binding, comparable within an allelic series)"
AGCACCAG,binding signal,[1],"8.33 upbm affinity estimate (log intensity, higher = more binding, comparable within an allelic series)"
same,binding signal,[2],"8.39 upbm affinity estimate (log intensity, higher = more binding, comparable within an allelic series)"
same,binding signal,[3],"8.39 upbm affinity estimate (log intensity, higher = more binding, comparable within an allelic series)"
CGTATACG,binding signal,[1],"8.46 upbm affinity estimate (log intensity, higher = more binding, comparable within an allelic series)"
same,binding signal,[2],"8.43 upbm affinity estimate (log intensity, higher = more binding, comparable within an allelic series)"
same,binding signal,[3],"8.43 upbm affinity estimate (log intensity, higher = more binding, comparable within an allelic series)"
AAGATTAT,binding signal,[1],"12.9 upbm affinity estimate (log intensity, higher = more binding, comparable within an allelic series)"
same,binding signal,[2],"12.8 upbm affinity estimate (log intensity, higher = more binding, comparable within an allelic series)"
same,binding signal,[3],"12.8 upbm affinity estimate (log intensity, higher = more binding, comparable within an allelic series)"
ATTAAGCC,binding signal,[1],"12.8 upbm affinity estimate (log intensity, higher = more binding, comparable within an allelic series)"
same,binding signal,[2],"12.8 upbm affinity estimate (log intensity, higher = more binding, comparable within an allelic series)"
same,binding signal,[3],"12.2 upbm affinity estimate (log intensity, higher = more binding, comparable within an allelic series)"
AAGTATAA,binding signal,[1],"10.6 upbm affinity estimate (log intensity, higher = more binding, comparable within an allelic series)"
same,binding signal,[2],"10.5 upbm affinity estimate (log intensity, higher = more binding, comparable within an allelic series)"
same,binding signal,[3],"10.2 upbm affinity estimate (log intensity, higher = more binding, comparable within an allelic series)"
CGCCCCTC,binding signal,[1],"8.34 upbm affinity estimate (log intensity, higher = more binding, comparable within an allelic series)"
same,binding signal,[2],"8.45 upbm affinity estimate (log intensity, higher = more binding, comparable within an allelic series)"
same,binding signal,[3],"8.42 upbm affinity estimate (log intensity, higher = more binding, comparable within an allelic series)"
AGAATCCC,binding signal,[1],"10.2 upbm affinity estimate (log intensity, higher = more binding, comparable within an allelic series)"
same,binding signal,[2],"10 upbm affinity estimate (log intensity, higher = more binding, comparable within an allelic series)"
same,binding signal,[3],"10.1 upbm affinity estimate (log intensity, higher = more binding, comparable within an allelic series)"
TGCGTCCA,binding signal,[1],"8.29 upbm affinity estimate (log intensity, higher = more binding, comparable within an allelic series)"
same,binding signal,[2],"8.26 upbm affinity estimate (log intensity, higher = more binding, comparable within an allelic series)"
same,binding signal,[3],"8.23 upbm affinity estimate (log intensity, higher = more binding, comparable within an allelic series)"
GGTTGCCA,binding signal,[1],"8.28 upbm affinity estimate (log intensity, higher = more binding, comparable within an allelic series)"
same,binding signal,[2],"8.39 upbm affinity estimate (log intensity, higher = more binding, comparable within an allelic series)"
same,binding signal,[3],"8.41 upbm affinity estimate (log intensity, higher = more binding, comparable within an allelic series)"
GCGACCGC,binding signal,[4],"9.58 upbm affinity estimate (log intensity, higher = more binding, comparable within an allelic series)"
same,binding signal,[5],"9.61 upbm affinity estimate (log intensity, higher = more binding, comparable within an allelic series)"
same,binding signal,[6],"9.65 upbm affinity estimate (log intensity, higher = more binding, comparable within an allelic series)"
same,binding signal,[7],"9.41 upbm affinity estimate (log intensity, higher = more binding, comparable within an allelic series)"
same,binding signal,[8],"9.53 upbm affinity estimate (log intensity, higher = more binding, comparable within an allelic series)"
same,binding signal,[9],"9.65 upbm affinity estimate (log intensity, higher = more binding, comparable within an allelic series)"
same,binding signal,[10],"9.71 upbm affinity estimate (log intensity, higher = more binding, comparable within an allelic series)"
same,binding signal,[11],"9.49 upbm affinity estimate (log intensity, higher = more binding, comparable within an allelic series)"
same,binding signal,[12],"9.6 upbm affinity estimate (log intensity, higher = more binding, comparable within an allelic series)"
same,binding signal,[13],"9.86 upbm affinity estimate (log intensity, higher = more binding, comparable within an allelic series)"
same,binding signal,[14],"9.38 upbm affinity estimate (log intensity, higher = more binding, comparable within an allelic series)"
same,binding signal,[15],"9.69 upbm affinity estimate (log intensity, higher = more binding, comparable within an allelic series)"
same,binding signal,[16],"9.64 upbm affinity estimate (log intensity, higher = more binding, comparable within an allelic series)"
same,binding signal,[17],"9.56 upbm affinity estimate (log intensity, higher = more binding, comparable within an allelic series)"
same,binding signal,[18],"9.79 upbm affinity estimate (log intensity, higher = more binding, comparable within an allelic series)"
GCGCCGCC,binding signal,[4],"9.93 upbm affinity estimate (log intensity, higher = more binding, comparable within an allelic series)"
same,binding signal,[19],"8.49 upbm affinity estimate (log intensity, higher = more binding, comparable within an allelic series)"
same,binding signal,[7],"9.45 upbm affinity estimate (log intensity, higher = more binding, comparable within an allelic series)"
same,binding signal,[8],"9.72 upbm affinity estimate (log intensity, higher = more binding, comparable within an allelic series)"
same,binding signal,[20],"8.66 upbm affinity estimate (log intensity, higher = more binding, comparable within an allelic series)"
same,binding signal,[21],"9.49 upbm affinity estimate (log intensity, higher = more binding, comparable within an allelic series)"
same,binding signal,[22],"9.76 upbm affinity estimate (log intensity, higher = more binding, comparable within an allelic series)"
same,binding signal,[15],"9.62 upbm affinity estimate (log intensity, higher = more binding, comparable within an allelic series)"
same,binding signal,[23],"9.79 upbm affinity estimate (log intensity, higher = more binding, comparable within an allelic series)"
same,binding signal,[24],"8.63 upbm affinity estimate (log intensity, higher = more binding, comparable within an allelic series)"
ACCCAGTG,binding signal,[1],"8.01 upbm affinity estimate (log intensity, higher = more binding, comparable within an allelic series)"
same,binding signal,[2],"8.16 upbm affinity estimate (log intensity, higher = more binding, comparable within an allelic series)"
same,binding signal,[3],"8.13 upbm affinity estimate (log intensity, higher = more binding, comparable within an allelic series)"
